Assay outcomes (PubChem BioAssay)
DAX1 inh-1 = DAX1 (NR0B1) inhibitors, primary screen, cell-based, HEK293, Gal4-DAX1, luciferase luminescence; Nuclear receptor subfamily 0 group B member 1 (Homo sapiens), P51843; HEK293 Gal4-DAX1 luciferase reporter; inhibition, % at 6.75 µM; hit rate 0.99% among 340,000; AID 504766, 2011;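 active = inhibition above the mean over all tested compounds plus 3 SD, cut at about 4.2% in these data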;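 note: 0% = DAX1-transfected cells with DMSO and 100% = empty-vector control cells with DMSO; inhibition shows as a rise in luminescence from relieved DAX1 repression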
hgDAF-12 ag = H. glycines DAF-12 receptor agonists, primary screen, cell-based, luminescence, HEK293, GAL4 fusion, UAS-luciferase; Nuclear hormone receptor DAF-12 (Heterodera glycines), GAL4 fusion; HEK293 GAL4-hgDAF12 UAS-luciferase reporter, agonist luminescence; normalized to butyrate control; activation, % at 6.8 µM; hit rate 1.8% among 370,000; AID 687014, 2013;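 active = activation above a cutoff set at the mean of all screened compounds plus 3 SD, cut at about 10% in these data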;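 note: 0% = DMSO wells and 100% = sodium butyrate wells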
hcDAF12 agonist = H. contortus DAF-12 nuclear receptor activators, primary screen, cell-based, luminescence, HEK293, lit1-tk-luc reporter. HEK293 hcDAF-12 lit1-tk-luc reporter; 0% DMSO, 100% Δ7-dafachronic acid. activation, % at 6.8 µM. hit rate 1.4% among 370,000. AID 652067, 2013;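 active = activation above the mean of all tested compounds plus 3 SD, cut at about 5.5% in these data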;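 note: 100% = response to 3 µM Δ7-dafachronic acid high control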
ssDAF12 agonist = S. stercoralis DAF-12 nuclear receptor activators, primary screen, cell-based, luminescence, HEK293, GRIP1 co-expression, lit1-tk-luc; hit rate 1% among 370,000; activation, % at 6.8 µM; HEK293 ssDAF-12/GRIP1 lit1-tk-luc reporter; % of 3 µM dafachronic acid response;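 active = activation above the mean over all tested compounds plus 3 SD, cut at about 0.9% in these data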;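 note: 0% = DMSO-only wells and 100% = 3 µM delta7-dafachronic acid wells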
DAX1 inh-2 = DAX1 (NR0B1) inhibitors on StAR promoter, primary screen, cell-based, luminescence, SF-1 (NR5A1), full-length DAX-1; HEK293T StAR-luciferase reporter, SF-1/DAX-1 repression relief; inhibition, % at 6.8 µM; hit rate 1.1% among 370,000;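 active = inhibition above the mean over all tested compounds plus 3 SD, cut at about 3.6% in these data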;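 note: 0% = DAX-1 cells with DMSO and 100% = cells lacking DAX-1 with DMSO; higher inhibition means more luminescence from relief of DAX-1 repression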
hgDAF12 conf = H. glycines DAF-12 receptor agonists, confirmation, cell-based, luminescence, HEK293, GAL4-LBD fusion. shares compounds with hgDAF-12 ag. HEK293 GAL4-hgDAF12 luciferase reporter, agonist mode; percent of butyrate response. activation, % at 6.8 µM. hit rate 80% among 3,300. AID 743050, 2013;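 active = mean activation over triplicate wells above the hit cutoff derived from the earlier primary screen, cut at about 11% in these data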;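 note: 0% = DMSO low control and 100% = 2 mM sodium butyrate high control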
LXR ag 2 = LXR agonists, Gal4 luciferase reporter, confirmation, counter-screen for hgDAF-12 agonist project, cell-based, luminescence, HEK293, H. glycines campaign; 3,300 tested, under 10 active; AID 743051, 2013; 24 h; shares compounds with hgDAF-12 ag; activation, % at 6.8 µM;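 active = mean activation of the triplicate above a set limit carried over from the primary screen, none filed active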
Target sequence (P55055 whole entry, looked up, the tested form may be a part): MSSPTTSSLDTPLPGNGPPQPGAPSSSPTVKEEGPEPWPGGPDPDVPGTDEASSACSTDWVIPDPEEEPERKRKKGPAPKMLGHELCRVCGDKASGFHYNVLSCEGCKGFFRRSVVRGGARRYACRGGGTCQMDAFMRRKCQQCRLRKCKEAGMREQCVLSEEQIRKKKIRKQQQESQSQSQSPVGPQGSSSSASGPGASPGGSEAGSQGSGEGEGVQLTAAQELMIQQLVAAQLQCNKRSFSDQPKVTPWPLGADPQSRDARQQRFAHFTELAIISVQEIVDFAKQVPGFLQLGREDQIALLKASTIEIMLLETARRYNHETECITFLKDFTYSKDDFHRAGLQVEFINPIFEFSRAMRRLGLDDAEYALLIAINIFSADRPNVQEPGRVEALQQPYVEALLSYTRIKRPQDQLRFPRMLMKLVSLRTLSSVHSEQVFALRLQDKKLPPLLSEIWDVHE
* hit, by the source's call; · = no result shown. Compounds with a hit are over-represented: about 4.1% of the library has one in this group of screens.

SMILES	DAX1 inh-1	hgDAF-12 ag	hcDAF12 agonist	ssDAF12 agonist	DAX1 inh-2	hgDAF12 conf	LXR ag 2
CC(=O)Nc1ccc(/C(N=Nc2ccccc2)=N/N=C(N)N)cc1	4.5*	13.4*	5.1	1.6*	3.3	16.1*	0.6
COc1ccc(NC(=O)Nc2cc(C)nn2-c2ccccc2)cc1	·	-0.8	-1.3	-0.7	0.6	·	·
CCS(=O)(=O)c1ccc(C=NNc2nc3ccccc3o2)cc1	2.4	21.1*	4.0	0.1	3.5	15.0*	0.7
O=C(NCc1ccc(Cl)cc1)c1cnn2ccccc12	1.0	17.6*	3.0	-0.4	3.8*	13.1*	0.7
C=CCn1c(O)c(C2=c3ccccc3=NC2=O)sc1=Nc1ccc(O)cc1	2.1	1.5	4.2	-0.4	0.0	·	·
O=C(Nc1ccc2nc(-c3ccccn3)c(-c3ccccn3)nc2c1)N1CCOCC1	-0.5	14.8*	-1.0	-1.1	-0.1	-0.1	0.1
O=C(NN=C(c1ccccc1)c1ccccn1)c1ccccc1	-2.9	-9.8	-2.3	-1.7	-5.4	·	·
CN(C)C(=O)NCCCC#Cc1ccccc1	·	-2.1	0.2	-1.6	-0.7	·	·
O=S(=O)(NCCc1ccccc1)c1ccc(-n2cnnn2)cc1	1.3	2.8	1.1	-1.1	-0.2	·	·
O=[N+]([O-])c1cccc(-c2nnc(-c3ccc4c(c3)OCO4)o2)c1	0.8	2.0	0.5	-0.5	-0.1	·	·
Cc1ccc(C(=O)CSc2ccccn2)cc1	2.7	15.4*	5.1	0.4	2.9	13.6*	0.5
Cc1ccc(Cn2cc(CN3[C@H](Cc4ccccc4)COc4cc(Br)ccc4S3(=O)=O)nn2)cc1	·	2.6	-0.3	-1.6	0.3	·	·
COC(=O)c1ccnc(SCC(=O)c2ccccc2)c1	1.6	17.6*	2.8	0.9	2.5	14.4*	0.3
CC(C)(C)c1cc(NC(=O)Nc2ccccc2)no1	2.7	22.8*	5.3	0.0	2.4	18.9*	0.8
Cc1ccc(NC2=Nc3ccccc3CC2)cc1	-0.5	13.7*	6.3*	0.8	2.2	17.2*	1.2
COC(=O)C[C@@H]1CC[C@H]2[C@@H](COc3ccc(NC(=O)Nc4ccccc4Cl)cc3C(=O)N2C)O1	·	0.9	-2.2	-0.7	0.7	·	·
c1ccc(CSc2ccc(-c3cccs3)nn2)cc1	1.3	14.4*	3.0	0.7	4.3*	15.3*	0.5
COc1ccc(C(=O)C(=O)N2CCN(S(=O)(=O)c3cccc4c(N(C)C)cccc34)CC2)cc1OC	·	-0.7	-2.0	-1.2	-0.8	·	·
COc1ccc(-c2nnc(SCC(=O)c3ccc[nH]3)o2)cc1	0.2	14.2*	5.0	0.9	2.8	15.4*	0.8
CCc1ccc(NC(=O)CSc2ccccn2)cc1	1.8	14.3*	3.0	-1.2	1.0	5.7	0.2
COc1ccc(NC(=O)/C=C/c2ccccc2)c([N+](=O)[O-])c1	1.5	15.6*	2.5	-0.1	2.0	12.0*	0.5
Cc1ccc(C(=O)Nc2ccc([N+](=O)[O-])cn2)o1	-0.3	13.8*	-0.9	-0.8	0.7	7.0	0.2
Cc1cc(C(=O)CSc2nncn2C)c(C)n1-c1ccccc1	-0.1	15.8*	4.1	0.2	3.2	15.7*	0.8
O=S(=O)(c1cc2ccccc2s1)n1c(CN2CCOCC2)nc2ccccc21	·	-2.1	1.7	-1.2	0.1	·	·
CC(=O)Nc1ccc(/C=N\NC(=O)c2cccc(S(=O)(=O)N(C)C)c2)cc1	·	-0.5	0.3	-0.8	-0.3	·	·
SMILES	DAX1 inh-1	hgDAF-12 ag	hcDAF12 agonist	ssDAF12 agonist	DAX1 inh-2	hgDAF12 conf	LXR ag 2
O=C(Nc1ccccn1)c1cccc(S(=O)(=O)N2CCOCC2)c1	1.5	-0.5	-0.7	-1.0	0.7	·	·
C/C(=N\NC(=O)c1nn(C)c(C)c1Br)c1cccc(NC(=O)c2ccc(F)cc2)c1	2.6	16.7*	5.0	0.1	4.1*	4.6	0.2
Nc1ccccc1C(=O)Nc1nccs1	0.6	1.3	1.7	-1.1	0.9	·	·
COc1ccc(C2CC(=O)C(c3ccc(C(N)=O)cc3)=CN2Cc2ccccc2)cc1 (stereo not drawn)	·	-4.0	-0.9	-0.9	-0.2	·	·
Nc1ccccc1N=Cc1ccc(-c2cccc(Cl)c2)o1	3.4	21.7*	2.8	1.3*	1.6	15.3*	0.4
Clc1ccc(-c2nnc3n2N=C(c2ccc(-c4ccccc4)cc2)CS3)c(Cl)c1	·	4.7	-2.4	-1.8	-3.4	·	·
O=C(NCc1ccccc1)[C@H]1CCCN1C(=O)[C@H]1CCCN1C(=O)N1CCCCC1	·	0.2	-1.2	-1.3	0.5	·	·
COc1ccc2c(c1)C1(Nc3ccccc3-c3nc4ccccc4n31)C(=O)N2 (stereo not drawn)	-0.6	-2.1	-0.9	-2.2	1.1	·	·
Cc1ccc(C(=O)Nc2ncc(C)s2)o1	0.7	19.6*	2.9	-0.4	2.3	14.8*	0.8
CC(=O)c1cc(-c2ccc3c(c2)OCO3)c(=O)n2c1CCC2	·	3.7	1.7	-0.1	1.0	·	·
Nc1cc2c(cc1Cl)-c1ccccc1C2=NO	2.5	16.2*	0.9	-0.7	0.1	7.4	0.4
CCc1ccc(NC(=S)NC(=O)CC(C)C)cc1	2.8	15.4*	2.8	-0.2	2.4	12.3*	0.5
COc1cccc(CNc2nc3ccccc3n2C)c1O	4.2	14.6*	5.3	1.8*	2.4	19.2*	0.8
Cc1ncc(CO)c(CNc2ccc(-c3nc4ccccc4[nH]3)cc2)c1O	1.0	15.8*	1.5	-0.8	1.9	13.3*	0.6
O=[N+]([O-])c1cccc(-c2nnc(-c3ccccc3)o2)c1	0.3	13.9*	2.5	-0.6	0.3	16.4*	0.5
COc1cc(OC)cc(-c2cc3cc4c(cc3cn2)OCO4)c1	-1.1	·	·	·	·	·	·
